In PubChem BioAssay AID686978 (National Center for Advancing Translational Sciences (NCATS), 2013):
The whole screen tested about 420,000 compounds, of which about 64,000 (15%) were called active. Inconclusive results (about 27%) are left out. These entries were drawn from the full list. Values without a mark were called inactive. Calls follow the shape of the dose curve; as a rule, active = well fitted inhibition curve with a large enough effect; inconclusive = small, poorly fitted or top-dose-only effect; inactive = flat fitted curve, though single readings scatter.

Assay: qHTS for Inhibitors of human tyrosyl-DNA phosphodiesterase 1 (TDP1): qHTS in cells in absence of CPT; also: nearly all actives have a fitted effect of over 55% in size
Details: DT40 Tdp1-/- hTDP1 cells, no CPT, ATP luminescence, 48 h; activity change, negative = growth inhibition: at 46.2 µM (top of the series)
In short: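 A cellular qHTS used chicken DT40 cells lacking endogenous Tdp1 but carrying stably transfected human TDP1. Compounds were applied without camptothecin, and cell growth kinetics were judged by ATP-dependent luminescence after ≥48 hr.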
% is scaled to controls: 0 for no effect and ±100 for the full control effect; potency is read from the fitted curve at half-maximal effect.

| SMILES | activity change, negative = growth inhibition [%] | Potency |
| --- | --- | --- |
| COCCOC(=O)C1=C(C)NC(=O)NC1c1cc2c(cc1Br)OCO2 (stereo unspecified) | -5.22 |  |
| C/C=C/C(=O)Nc1nnc(C(C)C)s1 | -22.6 |  |
| CCC(=O)OCCNc1nc(-c2ccccc2)nc2ccccc12 | -21.2 |  |
| COc1ccccc1C(=O)N1C(CC(=O)Nc2ccccc2C)C(=O)NC2CCCCC21 (stereo unspecified) | 8.38 |  |
| COCCN1Cc2cccc(C(=O)Nc3ccccc3OC)c2C1=O | -19.1 |  |
| CC(C)(C)n1cnnc1Sc1ccc([N+](=O)[O-])cn1 | -18.6 |  |
| Cc1nc2sc(C(c3ccco3)N3CCC4(CC3)OCCO4)c(O)n2n1 (stereo unspecified) | 1.96 |  |
| CCOc1ccccc1N(CC(=O)Nc1ccccc1C(=O)OC)S(C)(=O)=O | 0.517 |  |
| C=CCN1C(=NC(=O)COc2ccccc2)SC2CS(=O)(=O)CC21 (stereo unspecified) | -0.72 |  |
| C=CC(=O)c1ccc2ccccc2c1 |  | 2.31 µM (active) |
| O=C(CCc1ccccc1)NNC(=O)c1ccc(Br)cc1 | -26.7 |  |
| O=C1OC(Oc2ccc(Br)cc2)(c2ccccc2)c2ccccc21 (stereo unspecified) | -16.8 |  |
| Cc1ccc(C2(C)NC(=O)N(CC(=O)N3CC(=O)Nc4ccccc43)C2=O)cc1 (stereo unspecified) | -4.34 |  |
| Cc1c(CCC(=O)O)c(=O)oc2c(C)c(OCc3ccccc3Cl)ccc12 | -1.81 |  |
| COc1ccccc1-c1cc(C(F)(F)F)nc(S(=O)(=O)CCCC(=O)Nc2ccc(F)cc2F)n1 |  | 3.66 µM (active) |
| O=C(CNS(=O)(=O)c1cccc(C(F)(F)F)c1)Nc1ccccc1F | -2.97 |  |
| CC(=O)NC(=S)NNC(=O)c1ccc(Br)cc1 |  | 5.8 µM (active) |
| CCN(CC)C(=O)CCC(=O)Nc1ccc(C(=O)OC)cc1 | 1.08 |  |
| CCN(CC(=O)NC1CCS(=O)(=O)C1)c1nc(-c2cccnc2)nc2ccccc12 (stereo unspecified) | -19.4 |  |
| O=C(Cc1ccc([N+](=O)[O-])cc1)N/N=C/c1ccco1 | 11.1 |  |
| CCC1CCCCN1CCNC(=O)c1[nH]c(C)c(C(C)=O)c1C (stereo unspecified) | 1.81 |  |
| COc1ccc(CC(=O)N/N=C(\C)c2ccccn2)cc1 |  | 7.31 µM (active) |
| Brc1ccccc1C1N=C(c2ccccc2)NO1 (stereo unspecified) | -17.2 |  |
| Cc1ccc(OCCC(=O)Nc2ccc(S(=O)(=O)Nc3nccs3)cc2)cc1 | 22.2 |  |
| O=C(c1cccc(Cl)c1)N1CCN(Cc2ccccc2)CC1 | -24.6 |  |
| Cc1cc(C(=O)CSc2nc(N)cc(=O)[nH]2)c(C)n1Cc1ccco1 |  | 0.82 µM (active) |

| SMILES | activity change, negative = growth inhibition [%] | Potency |
| --- | --- | --- |
| O=C(COc1ccc(Cl)cc1Cl)NCCCNC(=O)c1cnccn1 | -22.6 |  |
| CC(=O)O[C@]1(C(C)=O)CC[C@H]2[C@@H]3CCC4=CC(=O)CC[C@]4(C)[C@@]3(F)[C@@H](O)C[C@@]21C | -9 |  |
| CC(C)c1nc(CNC(=O)CC2C(=O)NCCN2Cc2ccoc2)cs1 (stereo unspecified) | -1.5 |  |
| O=C(Nc1ccccc1)N(Cc1cccnc1)Cc1ccco1 | -2.21 |  |
| O=C(Nc1ccccc1)/C(=C\c1ccco1)NC(=O)c1ccco1 | -14.5 |  |
| Cc1cccc(-n2ncc(C#N)c2-n2cccc2)c1 | -15.3 |  |
| COc1ccccc1CNS(=O)(=O)c1ccc2c(c1)NC(=O)CS2 | -27.6 |  |
| C=CCOc1nc2c(c(=O)n(C)c(=O)n2C)n1Cc1ccc(Cl)cc1Cl |  | 14.6 µM (active) |
| CCOc1ccc2ccccc2c1/C=N/NC(=O)c1c(C)cc(C)[nH]c1=O | -10.3 |  |
| CCOC(=O)c1ccc(NC(=O)c2csc3c2CCCCC3)cc1 |  | 14.6 µM (active) |
| COc1ccc(N2CCN(C(=O)c3ccccc3NC(=O)C3=C(C)OCCS3)CC2)cc1 | -29.7 |  |
| Cc1cc(C)cc(NC(=O)CCN2C(=O)c3ccccc3C2=O)c1 | -11.8 |  |
| Cc1cccc(N2C(=O)c3cccnc3C2=O)c1 | -2.8 |  |
| CCn1nnnc1SCC(=O)c1ccc(C)cc1C | -14.8 |  |
| COC(=O)C(C)Oc1ccc2c(-c3cccc([N+](=O)[O-])c3)cc(=O)oc2c1 (stereo unspecified) | -6.62 |  |
| CS/C(=C\C(=O)c1ccco1)Nc1ccccc1Cl | -29.9 |  |
| O=C1NC(c2ccccc2)Cc2ccncc21 (stereo unspecified) | -29.1 |  |
| CSc1nc2ccc(S(=O)(=O)N3CCc4ccccc43)cc2s1 |  | 23.1 µM (active) |
| Cc1cc(NC(=O)CCC2COc3ccccc3O2)no1 (stereo unspecified) | -10.2 |  |
| CCOC(=O)CNC(=O)CSc1nnc(-c2cccc(OC)c2)n1CC | -6.98 |  |
| O=C(CSc1nccn1-c1ccc(F)cc1)Nc1cccc2ccccc12 |  | 14.6 µM (active) |
| COc1ccc(S(=O)(=O)N2CCN(C(=O)NC3CCCCC3)CC2)cc1 | -16.4 |  |
| CCOc1ccc(S(=O)(=O)NCC2CCCO2)cc1 (stereo unspecified) | -16 |  |
| COC(=O)c1ccc(-c2nc3cc(NC(C)=O)ccc3o2)cc1 | -15 |  |
| CSCCC(NC(N)=O)C(=O)N(C)CC(=O)Nc1ccc(C)cc1 (stereo unspecified) | -6.89 |  |
